Data: PubChem BioAssay (Tox21)
Inconclusive results are not listed. Calls of active or inactive are those of the source. Unless noted, calls come from the whole dose curve; as a rule, active = well fitted curve in the direction sought with a large enough effect in the repeat runs; inconclusive = weak or mixed curves; inactive = no such curve, though single readings can be large; an effect the other way counts as inactive or inconclusive. Residues, ends and D or L forms follow the SMILES beside them.

What was measured:
[1] = qHTS assay to identify small molecule antagonists of the glucocorticoid receptor (GR) signaling pathway - cell viability counter screen (AID 720693); note: nearly all actives have a fitted effect of over 55% in size; note: potency is the fitted concentration of half-maximal effect
[2] = qHTS assay for identifying genotoxic compounds that show differential cytotoxicity against isogenic chicken DT40 cell lines with known DNA damage response pathways - wild type cell line (AID 743012); note: nearly all actives have a fitted effect of over 60% in size; note: potency is the fitted concentration of half-maximal effect
Procedure, shortened: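 Using parental DT40 (300 cells/well), compounds delivered in DMSO incubate 40 h at 37 C/5% CO2. CellTiter-Glo reagent then stands 30 min at room temperature, and luminescence gives cell viability.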

[3] = qHTS assay for identifying genotoxic compounds that show differential cytotoxicity against isogenic chicken DT40 cell lines with known DNA damage response pathways - Rev3 mutant cell line (AID 743014); note: nearly all actives have a fitted effect of over 55% in size; note: potency is the fitted concentration of half-maximal effect
[4] = qHTS assay to identify small molecule antagonists of the androgen receptor (AR) signaling pathway - cell viability counter screen (AID 743033; note: nearly all actives have a fitted effect of over 45% in size)
[5] = test system: thyroid hormone receptor (rat, GH3 cells); experiment: qHTS assay to identify small molecule agonists of the thyroid receptor (TR) signaling pathway (AID 743066; calls by dose curve)
[6] = target: Estrogen receptor (Homo sapiens) (UniProt P03372); experiment: qHTS assay to identify small molecule antagonists of the estrogen receptor alpha (ER-alpha) signaling pathway (AID 743069; active = well fitted curve in the direction sought with a large enough effect in the signal ratio in the repeat runs, not every such curve was filed as active; the % refers to the signal ratio)
Procedure, shortened: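 Estradiol-stimulated ER-alpha-UAS-bla HEK293 cells, 18 hr compound exposure at 37C. LiveBLAzer B/G substrate, 2 hr RT, fluorescence read.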

[7] = qHTS assay to identify small molecule antagonists of the estrogen receptor alpha (ER-alpha) signaling pathway - cell viability counter screen (AID 743074; calls by dose curve;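 note: HEK293 cells carrying ER-alpha-UAS-bla reporter stimulated with 17beta-estradiol; nearly all actives have a fitted effect of over 45% in size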; note: potency is the fitted concentration of half-maximal effect)
[8] = target: Estrogen receptor (Homo sapiens) (UniProt P03372); experiment: qHTS assay to identify small molecule agonists of the estrogen receptor alpha (ER-alpha) signaling pathway (AID 743075; calls by dose curve;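 note: HEK293 GripTite cells with ER-alpha and UAS-driven beta-lactamase reporter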)
[9] = target: Estrogen receptor (Homo sapiens) (UniProt P03372); experiment: qHTS assay to identify small molecule agonists of the estrogen receptor alpha (ER-alpha) signaling pathway using the BG1 cell line (AID 743079); note: nearly all actives have a fitted effect of over 20% in size; note: potency is the fitted concentration of half-maximal effect
[10] = qHTS assay to identify small molecule antagonists of the estrogen receptor alpha (ER-alpha) signaling pathway using the BG1 cell line (AID 743080; calls by dose curve;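 note: BG1 cells stimulated with 17beta-estradiol alongside compound; series mostly up to about 70 µM; nearly all actives have a fitted effect of over 25% in size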)
Procedure, shortened: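 BG1Luc4E2, endogenous ER-alpha, 4xERE-luc; 5 d charcoal-stripped FBS, phenol red free; 24 h plating; cpd + 17beta-estradiol 21.5 h, 37 C/5% CO2; CellTiter-Fluor viability 30 min, then ONE-Glo luciferase 30 min RT.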

[11] = target: Aromatase (Homo sapiens) (UniProt P11511); experiment: qHTS assay to identify aromatase inhibitors (AID 743083); note: series mostly up to about 70 µM; nearly all actives have a fitted effect of over 55% in size
[12] = qHTS assay for identifying genotoxic compounds that show differential cytotoxicity against isogenic chicken DT40 cell lines with known DNA damage response pathways - Rad54/Ku70 mutant cell line (AID 743015); note: nearly all actives have a fitted effect of over 60% in size; note: potency is the fitted concentration of half-maximal effect
[13] = target: Androgen receptor (Homo sapiens) (UniProt P10275); experiment: qHTS assay to identify small molecule antagonists of the androgen receptor (AR) signaling pathway (AID 743035; active = well fitted inhibition curve with a large enough effect in the signal ratio in the repeat runs, not every such curve was filed as active; the % refers to the signal ratio)
Procedure, shortened: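 Using qHTS, AR-UAS-bla GripTite HEK293 cells received compound, then R1881, and were cultured 16 h at 37C/5% CO2 before a 2 h room-temperature LiveBLAzer B/G FRET substrate step and fluorescence measurement.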

[14] = target: Androgen receptor (Homo sapiens) (UniProt P10275); experiment: qHTS assay to identify small molecule agonists of the androgen receptor (AR) signaling pathway (AID 743036; active = well fitted activation curve with a large enough effect in the signal ratio in the repeat runs, with a control signal flat, not every such curve was filed as active; the % refers to the signal ratio)
Procedure, shortened: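 Screening used 2,000 AR-bla HEK293 cells per well, treated 16 h at 37C with test compounds in DMSO alongside positive and DMSO-only controls; beta-lactamase activity was then read by LiveBLAzer B/G FRET fluorescence after 2 h at room temperature.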

[15] = target: Androgen receptor (Homo sapiens) (UniProt P10275); experiment: qHTS assay to identify small molecule agonists of the androgen receptor (AR) signaling pathway using the MDA cell line (AID 743040; note: nearly all actives have a fitted effect of over 20% in size)
Procedure, shortened: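 Luminescence from ONE-Glo, read after 30 min at room temperature, reflects MMTV-driven luciferase in MDA-kb2 cells (AR- and GR-responsive). Treatment lasted 16 h at 37C, 0% CO2.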

[16] = qHTS assay to identify small molecule antagonists of the androgen receptor (AR) signaling pathway using the MDA cell line - cell viability counter screen (AID 743041; note: nearly all actives have a fitted effect of over 45% in size; note: potency is the fitted concentration of half-maximal effect)
Procedure, shortened: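 Viability counter screen run alongside the AR antagonist reporter: cells seeded 5 h before compound, R1881 added, 16 h incubation at 37C without CO2, fluorescent CellTiter-Fluor signal quantified.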

[17] = target: Androgen receptor (Homo sapiens) (UniProt P10275); experiment: qHTS assay to identify small molecule antagonists of the androgen receptor (AR) signaling pathway using the MDA cell line (AID 743042; note: nearly all actives have a fitted effect of over 55% in size)
Procedure, shortened: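 MDA-kb2 cells (human breast carcinoma, stably carrying an MMTV-luciferase reporter responsive to AR and GR) were plated at 3,000 cells/well and preincubated 5 hr at 37C, then given compound plus R1881 agonist for 16 h. ONE-Glo luminescence was read.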

[18] = qHTS assay to identify small molecule antagonists of the thyroid receptor (TR) signaling pathway - cell viability counter screen (AID 743064); note: nearly all actives have a fitted effect of over 50% in size; note: potency is the fitted concentration of half-maximal effect
Procedure, shortened: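 Viability of T3-stimulated (1 nM final) GH3.TRE-Luc cells is measured by CellTiter-Fluor fluorescence after 23.5 h compound exposure at 37 °C plus 30 min reagent incubation.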

[19] = qHTS assay to identify small molecule antagonists of the thyroid receptor (TR) signaling pathway (AID 743065)
Procedure, shortened: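 GH3.TRE-Luc rat pituitary cells carrying two TR response elements driving luciferase were plated for 4 h, given compound plus 1 nM T3 (final), and incubated 23.5 h at 37 C. ONE-Glo luminescence measured reporter inhibition; CellTiter-Fluor fluorescence tracked cytotoxicity.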

[20] = qHTS assay to identify small molecule antagonists of the estrogen receptor alpha (ER-alpha) signaling pathway using the BG1 cell line - cell viability counter screen (AID 743081);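 note: compound given together with 17beta-estradiol as the ER stimulus; series mostly up to about 70 µM; nearly all actives have a fitted effect of over 45% in size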

Measured: Potency

Sequence of Estrogen receptor (Homo sapiens) (P03372 whole entry, looked up): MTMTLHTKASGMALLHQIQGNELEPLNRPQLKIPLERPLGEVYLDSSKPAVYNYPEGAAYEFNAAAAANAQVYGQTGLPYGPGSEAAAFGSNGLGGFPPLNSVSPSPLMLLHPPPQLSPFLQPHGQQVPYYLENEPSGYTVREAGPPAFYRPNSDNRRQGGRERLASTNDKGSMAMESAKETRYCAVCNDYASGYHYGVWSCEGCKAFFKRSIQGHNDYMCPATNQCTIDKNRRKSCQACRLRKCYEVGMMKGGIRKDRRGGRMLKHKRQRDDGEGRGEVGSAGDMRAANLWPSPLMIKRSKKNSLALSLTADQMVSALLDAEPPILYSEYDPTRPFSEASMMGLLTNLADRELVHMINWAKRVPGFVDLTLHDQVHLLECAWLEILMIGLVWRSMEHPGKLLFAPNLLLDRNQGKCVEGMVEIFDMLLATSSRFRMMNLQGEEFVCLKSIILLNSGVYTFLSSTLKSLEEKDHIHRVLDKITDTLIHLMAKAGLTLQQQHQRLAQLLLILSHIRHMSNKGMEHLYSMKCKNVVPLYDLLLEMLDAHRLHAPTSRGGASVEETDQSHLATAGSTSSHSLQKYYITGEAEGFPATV
Sequence of Androgen receptor (Homo sapiens) (P10275 whole entry, looked up): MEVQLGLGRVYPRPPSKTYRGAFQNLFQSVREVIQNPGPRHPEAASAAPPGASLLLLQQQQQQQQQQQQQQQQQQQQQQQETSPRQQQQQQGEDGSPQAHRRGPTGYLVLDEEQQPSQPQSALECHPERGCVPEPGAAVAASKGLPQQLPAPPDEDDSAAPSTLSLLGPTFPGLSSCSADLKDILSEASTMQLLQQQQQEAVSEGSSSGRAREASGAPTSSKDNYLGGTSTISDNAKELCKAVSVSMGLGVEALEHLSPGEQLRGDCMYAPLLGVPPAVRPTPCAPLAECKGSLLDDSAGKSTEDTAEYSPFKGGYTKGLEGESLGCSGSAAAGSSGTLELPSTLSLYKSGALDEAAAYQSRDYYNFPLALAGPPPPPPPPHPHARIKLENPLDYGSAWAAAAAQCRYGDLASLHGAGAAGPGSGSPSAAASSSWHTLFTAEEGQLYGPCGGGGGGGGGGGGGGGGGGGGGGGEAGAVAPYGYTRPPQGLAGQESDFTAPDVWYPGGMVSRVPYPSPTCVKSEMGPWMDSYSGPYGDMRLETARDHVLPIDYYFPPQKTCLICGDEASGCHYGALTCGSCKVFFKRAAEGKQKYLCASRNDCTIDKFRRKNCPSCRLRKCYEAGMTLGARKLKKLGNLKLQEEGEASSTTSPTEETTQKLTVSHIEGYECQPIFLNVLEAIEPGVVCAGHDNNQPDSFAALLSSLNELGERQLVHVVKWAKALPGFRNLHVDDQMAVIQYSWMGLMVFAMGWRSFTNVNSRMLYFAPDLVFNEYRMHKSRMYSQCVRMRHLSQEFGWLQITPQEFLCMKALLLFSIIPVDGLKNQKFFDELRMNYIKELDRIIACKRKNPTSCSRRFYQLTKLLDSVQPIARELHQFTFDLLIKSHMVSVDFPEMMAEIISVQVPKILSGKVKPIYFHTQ
Sequence of Aromatase (Homo sapiens) (P11511 whole entry, looked up): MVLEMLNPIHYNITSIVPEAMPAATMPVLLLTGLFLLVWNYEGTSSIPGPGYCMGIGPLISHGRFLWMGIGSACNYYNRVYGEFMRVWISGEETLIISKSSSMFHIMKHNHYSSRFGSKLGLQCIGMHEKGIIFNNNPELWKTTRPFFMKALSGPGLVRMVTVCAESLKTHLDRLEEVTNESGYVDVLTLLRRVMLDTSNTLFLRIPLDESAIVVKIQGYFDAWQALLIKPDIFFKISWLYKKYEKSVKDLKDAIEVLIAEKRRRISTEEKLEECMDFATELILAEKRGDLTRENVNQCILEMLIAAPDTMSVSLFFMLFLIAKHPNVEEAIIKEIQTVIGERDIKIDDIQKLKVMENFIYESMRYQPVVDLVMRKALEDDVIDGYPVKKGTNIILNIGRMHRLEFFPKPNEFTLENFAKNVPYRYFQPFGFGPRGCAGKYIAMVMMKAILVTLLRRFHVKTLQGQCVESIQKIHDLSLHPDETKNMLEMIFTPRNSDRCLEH

CN1[C@@H](CC(=O)c2ccccc2)CCC[C@H]1C[C@H](O)c1ccccc1
active: [2] 26.6 µM
inactive: [1] | [3] | [4] | [5] | [6] | [7] | [8] | [9] | [10] | [11]

N[C@@H](Cc1cnc[nH]1)C(=O)O
inactive: [1] | [2] | [12] | [4] | [13] | [14] | [15] | [16] | [17] | [18] | [19] | [5] | [7] | [20] | [11]

CN[C@H](CC(C)C)C(=O)N[C@H]1C(=O)N[C@@H](CC(N)=O)C(=O)N[C@H]2C(=O)N[C@H]3C(=O)N[C@H](C(=O)N[C@@H](C(=O)O)c4cc(O)cc(O)c4-c4cc3ccc4O)[C@H](O)c3ccc(c(Cl)c3)Oc3cc2cc(c3O[C@@H]2O[C@H](CO)[C@@H](O)[C@H](O)[C@H]2O[C@H]2C[C@](C)(N)C(O)[C@H](C)O2)Oc2ccc(cc2Cl)[C@H]1O (stereo not given in full)
inactive: [1] | [2] | [3] | [12] | [16] | [18] | [19] | [5] | [6] | [7] | [8] | [9] | [10] | [20] | [11]

CCN(CC)CCOC[C@H]1O[C@@H](O)[C@H](OCCN(CC)CC)[C@@H](O)[C@@H]1O
inactive: [1] | [2] | [3] | [12] | [16] | [19] | [5] | [6] | [7] | [8] | [9] | [10] | [20] | [11]

CC(C)CCC[C@@H](C)[C@H]1CC[C@H]2[C@@H]3CC=C4C[C@@H](O)CC[C@]4(C)[C@H]3CC[C@]12C
inactive: [1] | [2] | [3] | [12] | [16] | [18] | [19] | [5] | [6] | [7] | [8] | [9] | [10] | [20] | [11]

CC(C)c1ccc2sc3ccccc3c(=O)c2c1
inactive: [1] | [16] | [18] | [5] | [7] | [8] | [20] | [11]
active: [2] 48.6 µM | [3] 54.5 µM | [12] 54.5 µM | [9] 6.11 µM

Cc1cccc(C)c1NC(=O)C1CCCCN1C (stereo not given)
inactive: [1] | [2] | [3] | [12] | [16] | [18] | [5] | [6] | [7] | [8] | [9] | [10] | [11]

Cc1cc(N)c2ccccc2[n+]1CCCCCCCCCC[n+]1c(C)cc(N)c2ccccc21
active: [2] 2.54 µM | [3] 2.54 µM | [12] 2.85 µM | [16] 7.49 µM | [7] 8.11 µM
inactive: [1] | [5] | [8]

CCN(CC)CCn1c(=O)c(Cc2ccc(OC)cc2)nc2ccccc21
inactive: [1] | [4] | [13] | [14] | [15] | [16] | [17] | [5] | [6] | [7] | [8] | [9] | [10] | [20] | [11]
active: [2] 26.6 µM | [3] 29.8 µM | [18] 26.6 µM

O=C(Cn1cnnn1)N[C@@H]1C(=O)N2C(C(=O)O)=C(CSc3nncs3)CS[C@H]12
inactive: [1] | [2] | [3] | [12] | [16] | [18] | [5] | [6] | [7] | [8] | [9] | [10] | [20] | [11]

O=C(O)c1cc(O)c2c(c1)[C@H]([C@H]1c3cc(C(=O)O)cc(O)c3C(=O)c3c(O[C@@H]4O[C@H](CO)[C@@H](O)[C@H](O)[C@H]4O)cccc31)c1cccc(O[C@@H]3O[C@H](CO)[C@@H](O)[C@H](O)[C@H]3O)c1C2=O
inactive: [1] | [2] | [3] | [12] | [16] | [19] | [5] | [7] | [20] | [11]

NC(=O)[C@@H]1CCCN1C(=O)[C@H](Cc1cnc[nH]1)NC(=O)[C@@H]1CCC(=O)N1
inactive: [1] | [2] | [12] | [4] | [16] | [18] | [19] | [5] | [6] | [7] | [8] | [9] | [10] | [20] | [11]

O=C(O)CCCC/C=C(\c1ccccc1)c1cccnc1
inactive: [1] | [2] | [12] | [4] | [16] | [18] | [19] | [5] | [6] | [7] | [8] | [9] | [10] | [20] | [11]

CC(C)[C@H](NC(=O)[C@H](CC(=O)O)NC(=O)[C@H](CCCCN)NC(=O)[C@@H](N)CCCN=C(N)N)C(=O)N[C@@H](Cc1ccc(O)cc1)C(=O)O (H-RKDVY-OH)
inactive: [1] | [2] | [12] | [4] | [16] | [19] | [5] | [6] | [7] | [8] | [9] | [10] | [20] | [11]

CCCCCCCCCCCCN1CCCC1=O
inactive: [4] | [16] | [5] | [20] | [11]
active: [1] 43.6 µM | [2] 24.3 µM | [12] 30.6 µM

O=C(O)c1ccc(NC2OC[C@@H](O)[C@H](O)[C@H]2O)cc1 (stereo not given in full)
inactive: [1] | [2] | [12] | [4] | [16] | [18] | [19] | [5] | [6] | [7] | [8] | [9] | [10] | [20] | [11]

CC(CNC(=O)c1cccnc1)NC(=O)c1cccnc1 (stereo not given)
inactive: [1] | [2] | [12] | [4] | [16] | [18] | [19] | [5] | [7] | [20] | [11]

CCCCCCCCCC(=O)NO
inactive: [1] | [2] | [12] | [4] | [16] | [18] | [19] | [5] | [6] | [7] | [8] | [9] | [10] | [20] | [11]

O=C(CCCCCCCCc1cccnc1)N1CCC(C=C(c2ccccc2)c2ccccc2)CC1
inactive: [14] | [15] | [16] | [17]
active: [1] 34.7 µM | [2] 48.6 µM | [12] 24.3 µM | [18] 27.3 µM | [7] 43.6 µM

Nc1nc(NC2CC2)c2ncn([C@@H]3C=C[C@@H](CO)C3)c2n1
inactive: [1] | [2] | [12] | [4] | [16] | [18] | [5] | [6] | [7] | [8] | [20] | [11]
active: [9] 2.66 µM

C[S+](CC[C@H](N)C(=O)O)C[C@H]1O[C@@H](n2cnc3c(N)ncnc32)[C@H](O)[C@@H]1O (stereo not given in full)
inactive: [1] | [2] | [12] | [4] | [16] | [19] | [5] | [7] | [20] | [11]
